# Cycloheximide cs = counter-screen hit for Shiga toxin inhibitors, cycloheximide | 12% of 300,000 active | cell reporter, cycloheximide protein synthesis inhibition counterscreen | max response, % | AID 2314; in the data active = max response mostly above about 13%, no sharp cut-off; inactive = mostly below about 14%; note: read at 38.3 µM for the half of the compounds with a filed dose; 0% is about no effect
# VACV Venus inh = inhibitors of vaccinia virus (Venus reporter). Vaccinia virus Venus reporter expression, fluorescence. Potency, µM (titrated, usually from 36.5 µM), without a hit: top-dose activity change, negative = inhibition, actives largely listed as inhibitors. AID 720580. 0.46% of 330,000 active; calls by dose curve; tested in A549 cells; note: potency is the fitted concentration of half-maximal effect; % is set by controls: 0 for no effect and ±100 for the full control effect; nearly all actives have a fitted effect of over 30% in size
# VACV mCherry inh = vaccinia inhibition (mCherry reporter); Potency, µM (top dose mostly 36.5 µM), for the others: at the top dose activity change, negative = inhibition, usual class: inhibitors; 0.63% of 310,000 active; Vaccinia virus mCherry reporter infection, fluorescence; calls by dose curve; tested in A549 cells; note: potency is the fitted concentration of half-maximal effect; % is set by controls: 0 for no effect and ±100 for the full control effect; nearly all actives have a fitted effect of over 35% in size
# LASV entry inh = Lassa virus entry inhibition | Lassa virus pseudotype entry inhibition, cell reporter | 1.2% of 300,000 active | Potency, µM (titrated, usually from 37.9 µM), inactives show top-dose activity change, negative = inhibition, usual class: inhibitors; calls by dose curve; tested in HEK293 cells; note: potency is the fitted concentration of half-maximal effect; % is set by controls: 0 for no effect and ±100 for the full control effect; nearly all actives have a fitted effect of over 50% in size
# Marburg entry inh = blocks Marburg virus binding to or entry into cells; Marburg virus pseudotyped entry inhibition, cell reporter; Potency, µM (highest dose often 37.8 µM), for inactives: at the top dose activity change, negative = inhibition, most hits filed as inhibitors; 1.8% of 300,000 active; calls by dose curve; tested in HEK293 cells; note: potency is the fitted concentration of half-maximal effect; % is set by controls: 0 for no effect and ±100 for the full control effect
# Shiga inhibitor = Shiga toxin inhibition; 9.2% of 290,000 active; Vero cells, Shiga toxin protein synthesis inhibition reporter; inhibition, % at 38.7 µM; AID 2315; in the data active = inhibition mostly above about 28%, no sharp cut-off; inactive = mostly below about 43%; note: 0% is about no effect
# Starred values were filed as active, the others as inactive; i = inactive; ? = inconclusive; · = no result given; ! = not confirmed by another sample; [ ] = another dose, or the depositor's remark. The full list was thinned out, with hits kept by preference.
SMILES,Cycloheximide cs,VACV Venus inh,VACV mCherry inh,LASV entry inh,Marburg entry inh,Shiga inhibitor
CCNc1ccccc(-c2ccc3ccccc3n2)c1=O,40.5*,6.7%,-1.6%,9.8%,21.1%,133.8*
O=C(Nc1cccc2ncccc12)c1ccc2c(c1)OCCO2,2.0,-11.6%,·,11.8%,3.4%,0.9
CCCn1c(C)cc(C(=O)CN2C(=O)c3cccc(N)c3C2=O)c1C,17.2*,-0.9%,-5.5%,?,-0.4%,14.0
Cc1nn(C)c2c1c(-c1ccccc1)cc(=O)n2C(C)C(=O)NCc1ccc(F)cc1 (stereo unspecified),·,2.6%,0.0%,?,·,·
COc1ccccc1Nc1nn2c(=O)c3ccc(C(=O)NCCC4=CCCCC4)cc3nc2s1,·,7.94µM*,8.91µM*,?,·,·
O=C(Nc1ccc(OCC(=O)N2CCOCC2)cc1)c1ccccc1F,21.2*,-4.6%,20.6%,?,-29.9%[46.1 µM],52.8
COc1ccc(/C(C)=N/NC(=O)OC(C)(C)C)cc1[N+](=O)[O-],22.3*,·,·,·,·,78.9*
C/C(=N\NC(=O)c1ccccc1)c1c(C)[nH]n(-c2ccccc2)c1=O,49.2*,?,?,-14.8%[46.1 µM],?,61.3*
COc1ccc(C(=O)N2CCN(c3cnn(-c4ccccc4)c(=O)c3Cl)CC2)cc1,8.3,-2.3%,-6.1%,13.0%[46.1 µM],6.9%[46.1 µM],-10.6
CN(C)CCCNC(=O)C[C@H]1C[C@H](C(=O)N2CCCCC2)[C@@]2(C)c3[nH]c4ccc(Cl)cc4c3CCN2C1=O,·,-7.2%,-4.1%,·,-2.4%,·
O=C(N/N=C/c1ccccn1)c1cc(-c2ccc(Cl)s2)[nH]n1,1.3,-22.1%,12.6µM*,-15.1%[46.1 µM],-17.1%[46.1 µM],4.1
CC(C)(C)CC(=O)Nc1ccc(-c2cn3cccnc3n2)cc1,38.8*,-14.3%,-4.5%,?,-0.4%,72.1*
Oc1ccccc1N1CCN(C(c2ccccc2)c2ccccc2)CC1,4.1,-7.5%,?,-25.5%,-27.5%[46.1 µM],-3.0
Nc1ccccc1O,·,0.7%,i,·,·,·
Cc1ccc(C(=O)Nc2nc(C(C)(C)C)cs2)s1,56.5*,?,·,?,?,157.8*
CC(/C=N/Nc1nnc2c(n1)[nH]c1ccccc12)=C\c1ccco1,32.0*,-5.3%,-14.4%,1.8%,-10.9%,65.1
Cc1ccc(-c2nc3ccccc3o2)cc1NC(=S)NC(=O)c1cc2ccccc2o1,45.0*,-12.4%,i,?,-11.6%,84.7*
O=C(NC12CC3CC(CC(C3)C1)C2)c1ccc(-c2cccc(Cl)c2)o1,35.0*,-15.3%,-20.5%,-21.3%,-24.6%,82.7*
COc1cc2nc(CN3CC=C(c4ccccc4)CC3)[nH]c(=O)c2cc1OC,·,?,5.62µM*,?,15.9%[46.1 µM],·
COC(=O)c1ccccc1NC(=O)CSc1nnc2cc(C)c3cc(C)cc(C)c3n12,·,-10.5%,-9.7%,-8.1%[46.1 µM],5.2%[46.1 µM],·
COc1cccc(S(=O)(=O)Nc2ccc3c(c2)OCCO3)c1,36.7*,-10.4%,-15.1%,-6.1%,-12.2%,51.7*
Cc1cccc(C(=O)Nc2cccc(C(=O)NC3CCCC3)c2)c1,15.8,·,·,·,·,26.9
CC(=O)C(Cc1ccc(Cl)nc1)Cc1ccc(Cl)nc1,2.1,-6.3%,-17.1%,-15.9%[46.1 µM],9.6%[46.1 µM],3.1
Cc1ccccc1NC(=O)c1ccc(F)c(S(=O)(=O)N2CCN(c3ccccc3F)CC2)c1,·,?,-29.4%,-17.2%[46.1 µM],·,·
Cc1nc(Cl)cc(N/N=C/c2ccc(O)cc2)n1,18.9*,·,·,·,·,49.2*
SMILES,Cycloheximide cs,VACV Venus inh,VACV mCherry inh,LASV entry inh,Marburg entry inh,Shiga inhibitor
COc1ccc(NC2=NC(C)(CO)CS2)cc1 (stereo unspecified),14.4*,-12.2%,i,·,·,39.6
Cc1c(C(C)(C)O)[nH]c2ccc(C(F)(F)F)cc12,8.6*,-15.4%,-2.0%,·,·,16.8
COc1ccc(OCCSc2n[nH]c(N)n2)cc1,31.2*,?,·,9.7%,0.5%[46.1 µM],48.5
COc1cc(C2c3c(-c4c(C)cc(C)cc4O)n[nH]c3C(=O)N2Cc2ccco2)cc(OC)c1OC (stereo unspecified),·,-12.7%,i,?,0.1%[46.1 µM],·
Cn1c(=O)n(Cc2ccccc2)c(=O)c2c1nc1n2CCN1c1ccccc1,·,-1.6%,-2.6%,11.5%[46.1 µM],·,·
CC1CCC(C(C)C)[C@H](O)C1 (stereo partly specified),·,-12.2%,-19.3%,·,·,·
Cc1cccc(NC(=S)NNC(=O)c2csc3c2CCCC3)c1,29.4*,-8.5%,-22.6%,62.6%[14.3 µM],?,25.8
Cc1ccc(NC(=O)Nc2ccc([N+](=O)[O-])cc2)nc1,6.8,-2.3%,-3.6%,?,-15.4%[46.1 µM],22.0
CNC(=S)Nc1cccc(-c2cnc3ccccc3n2)c1,26.1*,?,?,?,?,57.9*
Cc1c(C(=O)Nc2cc(F)cc(F)c2)cnn1-c1ccccc1,51.6*,·,·,·,·,·
Cc1cccc(N=c2c([N+](=O)[O-])nn(-c3ccc(Cl)cc3)n2O)c1,19.6*,-0.3%,-17.7%,23.3%,11.4%[46.1 µM],34.8
O=C(Nc1ccc(-c2cn3ccccc3n2)cc1)c1ccco1,58.2*,-18.7%,-15.6%,?,?,67.7*
c1cncc(CNc2nc(-c3ccoc3)nc3ccccc23)c1,·,13.2%,-7.1%,·,·,·
C[C@@H](C(=O)Nc1ccc2ccccc2c1)[C@H]1C[C@]1(C)[C@H](N)c1ccccc1,-0.2,·,·,·,·,-0.3
COc1ccc(-c2noc(CSc3nnc(CCc4ccccc4)n3-c3ccccc3)n2)cc1OC,-0.4,-24.7%,-15.1%,4.11µM*,-0.6%,-3.6
CN(CC(=O)Nc1ccccc1Br)C(=O)c1cccnc1Nc1cccc(C(F)(F)F)c1,9.9,-23.6%,-13.7%,?,-20.1%,21.7
Nc1ccc(Sc2ccccc2)nc1,·,-10.1%[7.34 µM],-2.8%[7.34 µM],1.4%,-5.8%[46.1 µM],·
CC1(CCc2ccccc2)NC(=O)N(CC(=O)Nc2ccccc2)C1=O (stereo unspecified),16.1*,-11.6%,-4.1%,14.1%,14.4%,35.5
COc1ccc(C2=NS(=O)(=O)N(C)C(C(=O)Nc3ccc4c(c3)OCO4)=C2)cc1,-2.2,?,-11.0%,·,·,8.0
CCOC(=O)N/N=C1\C[C@@H](O)[C@@H](O)[C@@H]2[C@@H]3C(=O)N(CC)C(=O)[C@@H]3CC[C@H]12,·,·,·,·,7.5%[14.2 µM],·
O=C(Nc1ccccc1)OCCOc1ccccc1Br,34.9*,·,·,·,·,27.9*
CN(Cc1cccs1)C(=O)CNC(=O)c1ccco1,22.3*,·,·,·,·,58.2
CC(=O)NCCCOc1ccc([N+](=O)[O-])cc1Cl,16.5*,-10.2%,-2.8%,·,·,48.1
O=C(CCc1nc(-c2ccc(Cl)cc2)no1)NC1CCCCC1,-4.2,-6.3%,-10.3%,-18.7%,14.1%,-6.1

# Assay outcomes as filed in PubChem BioAssay.
